Assay outcomes: PubChem BioAssay, National Center for Advancing Translational Sciences (NCATS)
Rows were chosen to be rich in hits. Some 5.9% of all compounds tested hit in one or more screens of this group.
GLP1R cytotox: cytotoxic in the GLP-1 receptor inverse agonist counter-screen; HEK293 cAMP-luciferase reporter cells, luminescence, 24 h; Potency, µM (top dose mostly 38.3 µM), for the others: top-dose activity change, negative = inhibition, hits mostly inhibitors; hit rate 0.13% among 410,000;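 note: loss of luciferase light is scored as toxicity; % is set by controls: 0 for no effect and ±100 for the full control effect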
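Here, cytotoxicity is scored as loss of luminescence. The MLSMR collection was tested on cells seeded in medium containing 10% Nu serum, with a 24 hr compound exposure preceded by 12 hours of culture.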
GLP-1R inv ag: inverse agonists of human GLP-1 receptor | hit rate 1.6% among 410,000 | P43220 | HEK293 GLP-1R CRE-luciferase, luminescence, 24 h; GLP-1R form is constitutively active | Potency, µM (series often up to 38.3 µM), for inactives: at the top dose activity change, negative = inhibition, hits mostly inhibitors; note: % is set by controls: 0 for no effect and ±100 for the full control effect; nearly all actives have a fitted effect of over 55% in size
Target sequence (P43220 whole entry, looked up): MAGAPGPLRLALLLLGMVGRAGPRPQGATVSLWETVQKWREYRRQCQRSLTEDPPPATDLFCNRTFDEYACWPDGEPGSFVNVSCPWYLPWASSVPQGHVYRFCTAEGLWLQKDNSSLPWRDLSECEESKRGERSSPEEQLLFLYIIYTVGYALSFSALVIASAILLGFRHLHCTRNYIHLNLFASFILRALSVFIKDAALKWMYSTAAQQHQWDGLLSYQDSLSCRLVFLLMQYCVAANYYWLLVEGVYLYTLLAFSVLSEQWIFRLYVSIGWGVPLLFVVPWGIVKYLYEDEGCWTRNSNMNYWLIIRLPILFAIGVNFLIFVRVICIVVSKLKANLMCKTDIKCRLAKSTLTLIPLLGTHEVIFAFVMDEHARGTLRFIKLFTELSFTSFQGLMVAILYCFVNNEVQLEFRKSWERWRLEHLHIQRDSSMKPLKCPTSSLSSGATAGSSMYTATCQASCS
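Cells are plated, allowed 12 hours at 37 deg C, then treated with compounds for 24 hr before luciferase detection reagent is added and luminescence is read after 12 min at room temperature. The HEK293 line carries constitutively active GLP-1R with a cAMP-responsive reporter.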
VP16 counter: counter-screen for ROR gamma inhibitors: Gal4-VP16 reporter. hit rate 3.5% among 310,000. AID 2546. Drosophila S2 Gal4-VP16 UAS-luciferase, luminescence, 20 h. Potency, µM (titrated, usually from 53.6 µM), for inactives: at the highest dose activity, negative = inhibition, most hits filed as inhibitors;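 note: Gal4-VP16 expression switched on by copper sulfate through the metallothionein promoter; % is set by controls: 0 for no effect and ±100 for the full control effect; nearly all actives have a fitted effect of over 50% in size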
RORg inh: ROR gamma (mouse) transcription inhibition | hit rate 5.4% among 310,000 | AID 2551 | Drosophila S2 Gal4-RORgamma UAS-luciferase reporter, 20 h | P51450 | Potency, µM (titrated, usually from 53.6 µM), for inactives: at the highest dose activity change, negative = inhibition, actives largely listed as inhibitors; note: % is set by controls: 0 for no effect and ±100 for the full control effect; nearly all actives have a fitted effect of over 60% in size
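Read-out: Photinus luciferase luminescence; inhibitors lower reporter signal. Insect Schneider cells with Gal4-ROR gamma fusion under metallothionein promoter, UAS reporter; 700 uM final copper sulfate induction, 20 hr, ambient temperature.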
GLP-1R agonist: activates the human GLP-1 receptor | P43220 | HEK293 GLP-1R CRE-luciferase, luminescence, 4-6 h; cells express a hypersensitive GLP-1R form | Potency, µM (highest dose often 45.6 µM), inactives show top-dose activation, most hits filed as activators | hit rate 0.007% among 380,000 | AID 624172; note: % of control where 0% means no effect
* = called active by the depositor; ? = inconclusive; . = not tested or not shown; [ ] = another dose, or the depositor's remark. Calls come from the whole dose curve; as a rule, active = well fitted curve in the direction sought with a large enough effect; inconclusive = small, poorly fitted or top-dose-only effect, or another doubt; inactive = no such curve, though single readings can be large; an effect the other way counts as inactive or inconclusive. Potency is the fitted concentration of half-maximal effect.

SMILES	GLP1R cytotox	GLP-1R inv ag	VP16 counter	RORg inh	GLP-1R agonist
CCCC(=O)Nc1ccc(C2C(=O)c3ccccc3C2=O)cc1	15.3%	15.9%	11.2µM*	11.2µM*	-1.5%
CCc1nnc(NC(=O)c2nc(Cl)ccc2Cl)s1	-3.5%	17.6%	12.7%	?	-0.9%
CCn1c(/C=N/c2nc3ccccc3n2C)nc2ccccc21	-1.2%	11.1%	?	12.6µM*	-0.1%
Cc1ccc(NC(=O)Cn2c(=O)n(CCCCC(=O)NCCc3ccc(Cl)cc3)c(=O)c3ccccc32)cc1	0.6%	-1.4%	.	.	0.2%
O=C(Nc1ccc2c(c1)OCCO2)c1ccccn1	-16.9%	?	14.1µM*	7.08µM*	-0.4%
COc1ccc(Cn2c(SCC#N)nc3ccc(N4CCOCC4)cc3c2=O)cc1	-3.5%	8.3%	?	10µM*	?
Cc1cc(C)n(-c2nc3ccccc3c(=O)n2OCCOc2ccccc2)n1	-8.2%	?	14.1µM*	?	-0.6%
Cc1ccc(N=C2SC(C(=O)Nc3ccc(OC(F)(F)F)cc3)C(N)=C2C(=O)Nc2c(C)cc(C)cc2C)cc1 (stereo not drawn)	?	2.82µM*	?	?	-3.7%
COc1ccc(-c2nn(-c3ccccc3)cc2C2NC(=O)NC(C)=C2C(=O)OC(C)C)cc1Cl (stereo not drawn)	-28.8%	-55.0%	.	.	-0.4%
Clc1ccc(CSc2ncnc3c2ncn3C2CCCCO2)cc1 (stereo not drawn)	0.3%	11.2µM*	.	.	30.7%
CCOc1ccc(NC(=O)c2c(NC(=O)CNCCN3CCOCC3)sc3c2CCC3)cc1	?	2.51µM*	0.1µM*	0.562µM*	-1.7%
COc1cc(Nc2nc3ccccc3nc2NS(=O)(=O)c2ccc([N+](=O)[O-])cc2)cc(OC)c1OC	?	?	5.01µM*	4.47µM*	-5.2%
COc1ccc2c(c1)CC/C2=N\OC(=O)c1ccccc1C	-1.1%	8.9%	?	3.98µM*	10.1%
Clc1ccc(SCCCCN2CCOCC2)cc1	15.2%	-26.9%	-12.6%	2.1%	1.5%
CC(C)(C)c1ccc(NC(=O)c2ccsc2)cc1	4.2%	?	7.94µM*	-28.0%	9.9%
CC1=NN(C(=O)c2ccc(Cn3nc(C)c([N+](=O)[O-])c3C)cc2)C(O)(C(F)(F)F)C1 (stereo not drawn)	?	?	11.2µM*	11.2µM*	-6.8%
COC(=O)C1=C(C)[C@@H](O)[C@@H](C)[C@H](c2c(OC)c(OC)c(C)c(OC)c2OC)O1	.	.	-11.0%[10 µM]	-1.8%[10 µM]	.
CCOc1ccc(NC(=O)c2cnn(-c3ccc(C)c(Cl)c3)c2C2CCNCC2)cc1	?	8.91µM*	.	.	-2.4%
COc1ccccc1N1CCN(S(=O)(=O)c2ccc(F)c(C(=O)Nc3ccc(C)c(F)c3)c2)CC1	-1.5%	?	.	.	.
CC(=O)Nc1ccc(NC(=O)Cn2cnc3c(cnn3C(C)(C)C)c2=O)cc1	-9.7%	15.6%	.	-27.5%[0.365 µM]	28.4%
COc1ccc(CCNC(=O)c2cnc3sc(N4CCCC4)nn3c2=O)cc1OC	-4.4%	5.2%	.	.	.
CCNc1nc(NCC)nc(N(C)/N=C/c2ccco2)n1	?	?	20µM*	3.55µM*	-0.6%
C=C(C)C1Cc2c(C)nn(-c3nc(C)cc(C)n3)c2C1 (stereo not drawn)	?	?	2µM*	0.355µM*	12.3%
COc1ccc(-c2nnc(SCC(=O)NCC3CCCO3)o2)cc1 (stereo not drawn)	-2.6%	19.6%	?	12.6µM*	5.0%
COc1ccc(-n2nc(C(=O)N(C)c3cc(C)ccc3C)c3c4ccccc4n(C)c3c2=O)cc1Cl	-5.0%	-8.1%	.	.	.
SMILES	GLP1R cytotox	GLP-1R inv ag	VP16 counter	RORg inh	GLP-1R agonist
S=c1[nH]nc(-c2ccccc2)n1/N=C/c1ccc(Cl)cc1	-35.4%	-6.2%	?	1.12µM*	12.5%
COC(=O)c1cc2occc2n1Cc1nc(-c2cccc(Br)c2)oc1C	-8.9%	11.6%	.	.	.
O=C1CCCc2cc(S(=O)(=O)NCC3CCC(C(=O)NCc4ccc(F)cc4)CC3)ccc2N1 (stereo not drawn)	-12.1%	15.9%	.	.	.
CCOc1ccc(NCc2cccn2-c2nnc(N3CCC(C(=O)NCc4ccccc4Cl)CC3)s2)cc1	0.5%	?	.	.	.
COCCNC(=S)NC12CC3CC(CC(C3)C1)C2	?	?	4.47µM*	3.55µM*	-4.6%
CCc1cccc(C)c1NC(=O)CN(C)Cc1cccc(F)c1	-3.4%	8.91µM*	-7.3%	3.3%	4.3%
Oc1ccc(Br)cc1/C=N/n1c(C2CCCCC2)n[nH]c1=S	0.8%	-19.0%	?	-38.6%	8.3%
O=C(N/N=C1/C[C@@H](O)[C@@H](O)[C@@H]2[C@@H]3C(=O)N(Cc4ccc5c(c4)OCO5)C(=O)[C@H]3CC[C@@H]12)OCc1ccccc1	.	.	-11.1%[10 µM]	11.0%[10 µM]	.
COc1cc2c(cc1NC(=O)C(C)NCc1ccccc1)oc1ccccc12 (stereo not drawn)	34.1%	11.2µM*	?	33.5%	15.3%
COCC1=C2c3ccccc3[C@H](C[N+](=O)[O-])C(C(=O)OC)(C(=O)OC)C[C@@H]2n2c(=O)n(-c3ccccc3)c(=O)n2C1	.	.	2.4%	2.6%	.
Cc1c2cnn(CC(=O)Nc3cccc(C(F)(F)F)c3)c(=O)c2c(C)n1Cc1ccccc1Cl	1.6%	?	.	.	.
Cc1ccc(-c2noc(-c3cc4ccccc4oc3=O)n2)cc1	6.0%	23.3%	1.3%	8.8%	2.7%
COc1ccc(C2c3ccc4ccccc4c3Oc3ncn(CCCO)c(=N)c32)cc1OC (stereo not drawn)	?	?	-21.1%	-20.4%	?
CC1=Nc2ccc3ccccc3c2C1(C)C	0.1%	5.7%	-22.9%	7.94µM*	2.5%
CCCOc1ccc(CSCCNC(=S)Nc2ccccc2)cc1	3.1%[1.53 µM]	?	?	2.82µM*	-3.7%
CC(=O)Nc1ccc(-c2csc(Nc3ccccn3)n2)cc1	-8.8%	?	-4.4%	21.4%	14.0%
CC(=O)N1c2ccccc2C2(O)N=C(C)SC12 (stereo not drawn)	-11.3%	24.9%	4.47µM*	7.94µM*	-3.5%
CCCCCCC#CC1C=CC(Oc2ccc(C=O)cc2)C(CO)O1 (stereo not drawn)	.	.	-1.5%[10 µM]	14.4%[10 µM]	.
CC(=O)NC(c1cccc([N+](=O)[O-])c1)c1ccc2cccnc2c1O (stereo not drawn)	?	?	2µM*	1.41µM*	2.9%
O=C(N/N=C/c1ccc(Br)s1)c1ccncc1	?	?	1µM*	0.794µM*	12.6%
Cc1cc(C)nc(Nc2ncc(O)n2-c2ccc(C)c(C)c2)n1	-5.0%	4.5%	5.7%	-25.0%	3.0%
CCOC(=O)C(NC(=O)c1cccnc1)(Nc1cccc(C)n1)C(F)(F)F (stereo not drawn)	-16.4%	3.3%	8.8%	-1.2%	-16.6%
COC(=O)c1ccc(NC(=S)NCCc2cccc(C)c2)cc1	-31.4%	-4.0%	1.26µM*	1.26µM*	-4.2%
Cc1ccsc1/C=N/NC(=O)c1cccnc1	?	48.1%	12.6µM*	?	10.8%
